Molecules are shown by their SMILES. Calls of active or inactive are those of the source.

17 molecules from PubChem BioAssay can be followed below.

One assay deals with Albumin (Bos taurus) (UniProt P02769). Nature of the assay: compounds binding labelled BSA control protein – biochemical, small-molecule microarray, Alexa647 label, 635/667 nm fluorescence, artefact control for SMM control protein annotation, profiling panel (AID 1118).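 Further: score merges 667 nm emission intensity and signal-to-noise per printed compound spot.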 The note with it: BSA-A647 binding, fluorescence 635 nm, higher = more signal.
Sequence of Albumin (Bos taurus) (P02769 whole entry, looked up): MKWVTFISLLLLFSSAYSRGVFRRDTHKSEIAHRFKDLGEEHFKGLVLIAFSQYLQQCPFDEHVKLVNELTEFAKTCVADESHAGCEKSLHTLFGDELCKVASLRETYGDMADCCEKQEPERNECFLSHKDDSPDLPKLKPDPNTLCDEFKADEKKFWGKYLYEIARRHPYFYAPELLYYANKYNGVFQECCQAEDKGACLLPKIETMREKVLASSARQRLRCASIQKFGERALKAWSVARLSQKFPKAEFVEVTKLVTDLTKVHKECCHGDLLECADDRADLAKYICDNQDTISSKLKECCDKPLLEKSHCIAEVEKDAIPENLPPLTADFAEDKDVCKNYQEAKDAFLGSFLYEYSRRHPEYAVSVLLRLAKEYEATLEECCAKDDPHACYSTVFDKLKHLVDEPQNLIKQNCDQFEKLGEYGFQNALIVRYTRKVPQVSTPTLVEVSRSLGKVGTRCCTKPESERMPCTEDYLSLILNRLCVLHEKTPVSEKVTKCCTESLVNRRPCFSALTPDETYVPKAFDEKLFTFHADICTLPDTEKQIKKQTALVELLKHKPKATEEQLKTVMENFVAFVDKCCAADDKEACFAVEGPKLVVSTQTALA
The nature of assay [1]: probe aXIP binding to arrayed compounds – biochemical, NeuroSMM set, 635/667 nm fluorescence, primary screen (AID 1119).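 Further: probe is the protein aXip251-270 applied at 1 µg/mL to compound-printed slides; binding of probe to printed compounds measured as 667 nm fluorescence plus signal to noise.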 The note with it: small-molecule microarray, higher = more signal, called active from +8 up or from −8 down.
A short description of assay [2]: probe aNOTCH3 binding on compound microarray – biochemical, small-molecule microarray, 635/667 nm fluorescence, primary screen (AID 1120).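 Further: probe is a biotin-tagged antibody raised against NOTCH3 rather than NOTCH3 protein; score merges spot fluorescence near 667 nm with spot signal to noise.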 The note with it: higher = more signal.
A short description of assay [3]: probe aNOTCH2 binding on compound microarray – biochemical, small-molecule microarray, 635/667 nm fluorescence, primary screen (AID 1121).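 Further: score merges feature fluorescence read at 667 nm with its signal to noise.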 The note with it: higher = more signal.
Assay [4] addresses Carbonic anhydrase 2 (Homo sapiens) (UniProt P00918). Nature of the assay: compounds binding carbonic anhydrase 2 – biochemical, small-molecule microarray, Alexa647-labelled CAII, profiling panel (AID 1122). The note with it: CAII-A647 binding fluorescence, higher = more signal.
The nature of assay [5]: COS7 lysate on small-molecule microarray, probe aHis, 635 nm (AID 1123).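 Further: z-score combines 667nm fluorescence intensity with signal-to-noise per printed compound spot.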 The note with it: COS7 cell lysate, fluorescence, higher = more signal.
The nature of assay [6]: probe aLAP1 signal on lysate-treated microarray – cell lysate, small-molecule microarray, COS7 lysate, primary screen (AID 1124).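 Further: lysate comes from COS7 cells expressing LAP1 and is applied at 0.3 µg/mL; score merges spot fluorescence near 667 nm with signal-to-noise over triplicate slides.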 The note with it: probe aLAP1, fluorescence, higher = more signal.
For the next assay, the system named is Sam68 (KHDRBS1). The assay is described as follows: compounds binding KHDRBS1 protein – biochemical, small-molecule microarray, 635 nm fluorescence, primary screen (AID 1125).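 Further: score merges 667 nm channel intensity with signal to noise over triplicate slides.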 The note with it: higher = more signal.
Assay [7] concerns Chordin-like protein 2 (CHRDL2). Nature of the assay: compounds binding chordin-like 2 – biochemical, small-molecule microarray, 635 nm fluorescence, primary screen (AID 1126).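 Further: printed compound slides probed with Chrdl2 protein at 4 µg/mL for 1 h at 4 C; score merges 667 nm emission intensity with signal to noise over three replicate slides.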 The note with it: fluorescence 635 nm, higher = more signal.
Assay [8] has as its target Concanavalin-A (Canavalia ensiformis) (UniProt P02866). Nature of the assay: compounds binding concanavalin A lectin – biochemical, small-molecule microarray, Alexa647 label, 635 nm, artefact control for SMM control protein annotation, primary screen (AID 1127).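 Further: z combines 667 nm emission intensity with signal-to-noise across three replicate slides.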 The note with it: ConA-A647 binding fluorescence, higher = more signal.

Sequence of Concanavalin-A (Canavalia ensiformis) (P02866 whole entry, looked up): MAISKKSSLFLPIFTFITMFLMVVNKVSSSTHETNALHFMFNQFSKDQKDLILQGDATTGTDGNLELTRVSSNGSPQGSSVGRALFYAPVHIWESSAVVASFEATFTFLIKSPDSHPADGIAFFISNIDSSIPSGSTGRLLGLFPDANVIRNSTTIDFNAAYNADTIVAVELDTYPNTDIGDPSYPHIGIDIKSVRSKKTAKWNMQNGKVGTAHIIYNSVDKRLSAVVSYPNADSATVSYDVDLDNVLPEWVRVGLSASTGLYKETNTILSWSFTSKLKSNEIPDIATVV

With `C=Cc1ccc([C@H]2N[C@H](C(=O)O)CC[C@@H]2C)cc1`, the composite z-score with Albumin (Bos taurus) is 0.108; in assay [2], -0.178; in assay [3] it was -0.155; in assay [4] it was 0.275; in assay [5], -0.344; in [6], 0.723. The composite z-score with Sam68 (KHDRBS1) is -1.6; in assay [7] it was 0.65; in [8] it was -0.437. Further, the composite Z-score in assay [1] was -0.602 (inactive).

As to `CCOC(=O)[C@H](Cc1ccccc1)NC(=O)CCC1CC(OC(=O)NCc2cccc3ccccc23)CC2(CCCC(COC(=O)NCc3ccccc3)O2)O1` (stereo not given in full), the composite z-score was 0.561 in the assay with Albumin (Bos taurus); -0.0204 in [2]; -0.155 in [3]; 0.452 in assay [4]; 1.06 in assay [5]; -0.398 in [6]. Moreover, the composite z-score in the assay with Sam68 (KHDRBS1) stood at 0.712; in [7] it was 0.0223; in assay [8], 0.649. Further, the composite Z-score in assay [1] is -0.0662 (inactive).

Regarding `CO[C@H]1COC(=O)CC=C[C@H](C)[C@@H](OC)COC(=O)[C@@H](C)COC(=O)CC=C[C@@H]1C`, the composite z-score is -0.93 in the assay with Albumin (Bos taurus); -0.0647 in assay [2]; -0.146 in assay [3]; -0.535 in [4]; -0.25 in [5]; -0.145 in assay [6]. For the same molecule, the composite z-score in the assay on Sam68 (KHDRBS1) was -0.132; in [7], 1.51; in assay [8], -1.85. Further, the composite Z-score in assay [1] was 0.793 (inactive).

As to `C#CCCCON=C1C[C@@H](O)[C@@H](O)[C@@H]2[C@@H]3C(=O)N(Cc4ccccc4)C(=O)[C@@H]3CC[C@@H]12`, the composite z-score with Albumin (Bos taurus) is 0.745; in assay [2] it was -0.03; in assay [3] it was -0.178; in assay [4] it was -0.103; in assay [5], -0.0919; in assay [6] it was -0.0209. Besides, the composite z-score in the assay with Sam68 (KHDRBS1) is -0.492; in [7], 0.0362; in [8], -0.324. For the same molecule, the composite Z-score in assay [1] is 0.23 (inactive).

For `COC(=O)CC=C[C@@H](C)[C@@H](C=NO[C@@H](C)c1cn([C@H](CO)Cc2ccccc2)nn1)OC`, the composite z-score in the assay with Albumin (Bos taurus) was 0.943; in assay [2], -0.0069; in assay [3], -0.103; in assay [4], -0.225; in assay [5], -0.274; in [6], 0.137. Moreover, the composite z-score in the assay on Sam68 (KHDRBS1) was 0.695; in assay [7], 0.664; in assay [8] it was -0.61. The composite Z-score in [1] is -0.452 (inactive).

On to `CC(C)=CCCC(C)=CCON=C1C[C@@H](O)[C@@H](O)[C@@H]2[C@@H]3C(=O)N(Cc4ccccc4)C(=O)[C@@H]3CC[C@@H]12`, for which the composite z-score in the assay with Albumin (Bos taurus) is 0.772; in assay [2] it was -0.0395; in assay [3], -0.193; in assay [4], -0.148; in assay [5] it was 0.043; in [6], -0.0612. The composite z-score stood at 0.571 with Sam68 (KHDRBS1), 1.4 in assay [7] and 0.304 in [8]. Moreover, in assay [1], the composite Z-score was -0.349 (inactive).

On to `CC(C)(C)N1C(=O)[C@H]2[C@H]3[C@H](O)[C@H](O)CC(=O)[C@@H]3CC[C@H]2C1=O`, for which the composite z-score with Albumin (Bos taurus) was 0.061; in assay [2] it was -0.0918; in [3] it was 0.0811; in assay [4], 0.113; in assay [5], 0.113; in [6], 0.102. Besides, the composite z-score with Sam68 (KHDRBS1) is 0.0236; in [7], 0.265; in assay [8] it was 0.395. The composite Z-score in assay [1] was 0.302 (inactive).

Regarding `CCOC(=O)[C@H](CC(C)C)NC(=O)CCC1CC(OC(=O)NCCc2ccc(F)cc2)CC2(CCCC(COC(=O)NCCOc3ccccc3)O2)O1` (stereo not given in full), the composite z-score was 0.671 with Albumin (Bos taurus); 0.0496 in assay [2]; -0.0971 in [3]; 0.193 in [4]; 1.31 in assay [5]; -0.0164 in assay [6]. Besides, the composite z-score with Sam68 (KHDRBS1) turned out to be 1.23; in [7], 0.324; in assay [8], 0.931. Further, the composite Z-score in assay [1] was 0.0308 (inactive).

In the case of `CC(=O)O[C@H]1C2=CO[C@H](C)[C@H]3[C@H]4C5=C([C@H](O)[C@H]6O[C@H]6C5=O)[C@H](OC4C)[C@@]23C(=O)[C@@H]2O[C@@H]21` (stereo not given in full), the composite z-score was 0.767 in the assay with Albumin (Bos taurus); 0.0836 in [2]; -0.0357 in assay [3]; 0.357 in [4]; 0.249 in assay [5]; 0.228 in assay [6]. The composite z-score with Sam68 (KHDRBS1) was 0.583; in assay [7], 0.0249; in [8] it was -0.185. The composite Z-score in [1] was 0.719 (inactive).

Take `COc1ccc(COC(=O)NN=C2C[C@@H](O)[C@@H](O)[C@@H]3[C@@H]4C(=O)N(c5ccc(F)cc5F)C(=O)[C@@H]4CC[C@H]23)cc1`: the composite z-score in the assay with Albumin (Bos taurus) was 0.446; in [2] it was 0.0961; in assay [3], -0.157; in [4], -0.0507; in assay [5], -0.181; in assay [6], 0.0054. Further, the figures for the composite z-score (in the assay with Sam68 (KHDRBS1); in assay [7]; in assay [8]) were -0.169, -0.293 and 0.0493, respectively. For the same molecule, the composite Z-score in [1] is 3.84 (inactive).

Consider `CC(CCN1CCCCc2nc(C)c(C)cc21)=NO[C@@H](C)c1cn([C@H](CO)Cc2ccccc2)nn1`, for which the composite z-score in the assay with Albumin (Bos taurus) is 0.779; in [2], 0.0833; in assay [3], -0.14; in [4], 0.464; in assay [5], -0.01; in [6], -0.248. Besides, the results for the composite z-score (in the assay with Sam68 (KHDRBS1); in assay [7]; in assay [8]) were 0.719, 0.953 and 0.249, respectively. In assay [1], the composite Z-score was 0.364 (inactive).

As to `CC(C)CON=C1[C@H]2CCn3c(=O)n(Cc4cc5c(cc4Cl)OCO5)c(=O)n3[C@H]2[C@H](O)[C@@H]2O[C@H]12`, the composite z-score is -0.0261 with Albumin (Bos taurus); -0.0328 in [2]; -0.0718 in [3]; 0.0904 in [4]; -0.182 in [5]; -0.177 in assay [6]. Also, the composite z-score in the assay on Sam68 (KHDRBS1) amounted to 0.344; in assay [7] it was 0.529; in [8] it was 0.702. Further, the composite Z-score in assay [1] is 0.242 (inactive).

For the molecule `CCOC(=O)CCN1C(=O)[C@H]2[C@H]3[C@H](O)[C@H](O)CC(=NNC(=O)OCc4ccccc4)[C@@H]3CC[C@H]2C1=O`, the composite z-score was 0.576 in the assay with Albumin (Bos taurus); -0.0864 in assay [2]; -0.117 in assay [3]; 0.21 in assay [4]; -0.0034 in assay [5]; 0.32 in [6]. Also, the composite z-score with Sam68 (KHDRBS1) came to 1.19; in assay [7], 0.393; in [8], 1. The composite Z-score in assay [1] was 0.406 (inactive).

Turning to `CO[C@H]1COC(=O)[C@@H](C)COC(=O)[C@H](COCc2ccccc2)NC(=O)CC=C[C@H]1C`, the composite z-score was -1.04 in the assay with Albumin (Bos taurus); -0.0077 in assay [2]; -0.135 in assay [3]; -0.551 in [4]; -1.73 in [5]; -0.81 in assay [6]. Besides, the composite z-score was -1.17 with Sam68 (KHDRBS1), 1.22 in [7] and -3.77 in assay [8]. In [1], the composite Z-score was 2.09 (inactive).

Take `CC(CCN1CCc2nc(-c3ccccc3)c(-c3ccccc3)cc2C1)=NOC[C@@H](O)[C@H]1O[C@@H]2OC(C)(C)O[C@@H]2[C@H]1O`: the composite z-score in the assay with Albumin (Bos taurus) was 0.535; in [2], -0.051; in [3], -0.0291; in [4] it was 0.0181; in assay [5], 1; in assay [6], 0.608. The composite z-score worked out at 1.13 in the assay on Sam68 (KHDRBS1), 0.507 in assay [7] and 0.696 in assay [8]. Moreover, the composite Z-score in assay [1] was 0.42 (inactive).

In the case of `CCc1cc2c(nc1CC)CCN(CCC(C)=NO[C@H](C)c1cn([C@@H]3COC[C@H]3O)nn1)C2`, the composite z-score with Albumin (Bos taurus) is -0.559; in assay [2] it was -0.005; in assay [3], -0.0554; in assay [4], 0.202; in [5], -0.394; in assay [6] it was 0.111. The composite z-score in the assay on Sam68 (KHDRBS1) was 0.325; in assay [7], 0.61; in assay [8] it was -0.178. For the same molecule, the composite Z-score in assay [1] was 0.577 (inactive).

For the molecule `C[C@@H](ON=C1[C@H]2CCn3c(=O)n(-c4ccccc4)c(=O)n3[C@H]2[C@H](O)[C@@H]2O[C@H]12)c1cn([C@@H]2COC[C@H]2O)nn1`, the composite z-score was -0.244 with Albumin (Bos taurus); 0.0159 in assay [2]; -0.0938 in assay [3]; 0.134 in assay [4]; -0.282 in [5]; 0.211 in assay [6]. Besides, the composite z-score turned out to be 0.509 in the assay on Sam68 (KHDRBS1), 0.534 in assay [7] and 0.459 in assay [8]. In assay [1], the composite Z-score is -0.419 (inactive).
